Screening data (PubChem BioAssay)
Most compounds without a hit are left out; they make up all but 27% or so of the library.
CYP2C9 activ: human CYP2C9 activators, primary screen, biochemical, luminescence; 1.4% of 96,000 active; AID 1024, 2008; activation factor at 5 µM; recombinant CYP2C9, luciferin-H conversion; hits give high values; factor 1 = untreated enzyme, 0 = blocked;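 active = activation factor of 2 or more for CYP2C9 at a 5 µM dose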
sEH act: soluble epoxide hydrolase activators, primary screen, biochemical, human sEH. purified human sEH enzymatic activity, activator screen. activation, % at 2 µM. 0.04% of 91,000 active; in the data active = activation above about 37%
CYP2C9 inhib: blockers of cytochrome P450 2C9 activity – biochemical, luminescence, ADME assay, primary screen; P11712; CYP2C9 Supersomes, luciferin-H conversion; inhibition, % at 5 µM; 20% of 96,000 active;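 active = blocking of liver enzyme CYP2C9 beyond about 50% at 5 µM, limit read from the data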
CYP2C19 act: human CYP2C19 activators, primary screen, biochemical, luminescence | Cytochrome P450 2C19 (Homo sapiens), P33261 | recombinant CYP2C19, luciferin-H EGE luminescence; hits give high values; 0 = fully inhibited enzyme, 1 = untreated enzyme | activation factor at 5 µM | 96,000 tested, under 10 active;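 active = activation factor of at least 2 at 5 µM in the primary screen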
Target sequence (P33261 whole entry, looked up): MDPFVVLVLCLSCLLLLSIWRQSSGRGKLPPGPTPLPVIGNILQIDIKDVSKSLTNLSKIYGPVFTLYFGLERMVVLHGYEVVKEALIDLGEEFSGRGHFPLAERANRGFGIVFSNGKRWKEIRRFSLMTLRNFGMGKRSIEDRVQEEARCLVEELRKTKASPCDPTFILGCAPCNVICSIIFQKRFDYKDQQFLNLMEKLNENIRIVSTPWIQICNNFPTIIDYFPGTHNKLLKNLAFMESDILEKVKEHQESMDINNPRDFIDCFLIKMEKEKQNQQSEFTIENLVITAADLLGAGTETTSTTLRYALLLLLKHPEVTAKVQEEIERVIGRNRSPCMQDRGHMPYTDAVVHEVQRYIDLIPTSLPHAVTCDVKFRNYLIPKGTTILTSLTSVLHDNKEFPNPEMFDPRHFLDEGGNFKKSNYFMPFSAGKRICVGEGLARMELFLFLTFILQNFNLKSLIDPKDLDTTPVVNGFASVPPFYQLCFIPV
sEH inh: soluble epoxide hydrolase inhibitors, primary screen, biochemical, human sEH; recombinant human sEH enzymatic activity assay; inhibition, % at 2 µM; 0.34% of 91,000 active; AID 707, 2007; in the data active = inhibition above about 80%
CYP2C19 inh: blockers of cytochrome P450 2C19 activity – biochemical, luminescence, ADME assay, primary screen. P33261. CYP2C19 Supersomes, luciferin-H EGE luminescence, 30 min. inhibition, % at 5 µM. 21% of 96,000 active. AID 778, 2007;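 active = CYP2C19 inhibition above a set limit at 5 µM in the primary screen, cut at about 50% in these data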
Hits are given with their value; i = inactive; nt = no result shown.

SMILES	CYP2C9 activ	sEH act	CYP2C9 inhib	CYP2C19 act	sEH inh	CYP2C19 inh
C=CCn1c(SCc2ccccc2C#N)nnc1-c1cc(Br)ccc1O	i	i	78.3	i	i	99.2
CCCCN(C)C1=Nc2cccc3cccc1c23	i	i	i	i	i	i
Cc1nc(C)n(CC(O)COc2ccc3ccccc3c2)n1 (stereo unspecified)	i	i	i	i	i	69.5
COC(=O)c1sc(N)c(C(=O)OC)c1COC(=O)C1CC(=O)N(Cc2ccco2)C1 (stereo unspecified)	i	i	91	i	i	79
CC(C)C(c1nnnn1Cc1ccco1)N1CCN(c2cccc(Cl)c2)CC1 (stereo unspecified)	i	i	70	i	i	81
COc1ccc(OC)c(NC(=O)CN(c2ccc(C(C)C)cc2)S(=O)(=O)c2c(C)noc2C)c1	i	nt	94	i	nt	75
CCn1nnnc1SCC(=O)N1c2ccccc2CCc2ccccc21	i	i	71	i	i	91
CCOC(=O)CSc1nc2cc(C(=O)OC)ccc2c(=O)n1CCN1CCOCC1	i	i	i	i	i	69
CCOC(=O)C1CCCN(Cc2ccccc2Cl)C1 (stereo unspecified)	i	i	i	i	i	80
Cn1c(=O)n(CCN2CCOCC2)c(=O)c2c1nc1n2CCCN1c1ccccc1	i	nt	i	i	nt	i
CCOC(=O)C1CCCC(NS(=O)(=O)c2ccc(NC(C)=O)cc2)C1 (stereo unspecified)	i	i	77	i	i	58
OCCN(Cc1ccccc1)Cc1cccc(F)c1	i	i	i	i	i	70
COCc1c(C)cc(C)c(/C=N/O)c1C	i	nt	i	i	nt	i
CCOC(=O)CNC(=O)c1cc(-c2ccc3c(c2)OCCO3)oc1C	i	i	i	i	i	i
CN1C(=O)c2cccc(NC(=O)Cc3ccccc3)c2C1=O	i	i	58	i	i	i
CCc1nnc(NC(=O)C2CCC2)s1	i	nt	i	i	nt	i
CCCOC(=O)Nc1cc(OC)c(Cl)cc1OC	i	i	i	i	i	89
O=C(Nc1ccc2c(c1)CCC2)c1cc2ccccc2o1	i	i	i	i	i	i
COc1cc2cc(C(=O)O)n(C)c2c(OC)c1OC	i	i	i	i	i	i
Cc1ccc(CNC(=O)CS(=O)Cc2nc(-c3cccs3)oc2C)cc1 (stereo unspecified)	i	i	i	i	i	i
CCOc1ccc(NC(=O)CCN2CCCCC2)cc1	i	nt	i	i	nt	i
CCC(Oc1ccccc1)C(=O)Nc1nc2c(s1)C(=O)CC(C)(C)C2 (stereo unspecified)	i	i	54.5	i	i	i
CC(C)c1cc(C(=O)Nc2cc(Cl)ccc2O)no1	i	i	50	i	i	i
Cc1ccc(C)c(NC(=O)CSc2nc3c(c(=O)n2C)SC(C)C3)c1 (stereo unspecified)	i	nt	66	i	nt	i
c1ccc(-c2nc(NC3CC3)nc(-n3ccnc3)n2)cc1	i	i	i	i	i	i
O=C(CSc1nc2ccccc2s1)NC1CCS(=O)(=O)C1 (stereo unspecified)	i	i	i	i	i	i
CCOc1cccc(C(=O)Nc2nc(-c3ccc(S(=O)(=O)N4CCOCC4)cc3)cs2)c1	i	i	65	i	i	i
CCC(C)NC(=O)c1ccccc1NC(=O)CN(c1ccc(OC)cc1)S(C)(=O)=O (stereo unspecified)	i	i	97.9	i	i	72.3
COc1nc(N/N=C/c2ccccc2F)nc(N2CCCCC2)n1	i	i	i	i	i	i
Cc1cc(C(=O)CSc2nnc(Nc3ccccc3F)s2)c(C)n1CC1CCCO1 (stereo unspecified)	i	i	56	i	i	53
